Records with an inconclusive call do not appear. Calls of active or inactive are those of the source. Rule for the calls: active = hit-call score of the fitted dose curve at least 0.9, where 1 is the maximum; inconclusive = response in the unintended direction; inactive = score below 0.9.

A short description of experiment [1]: TOX21_p53_BLA_p2_viability: Viability Assessment in the Tox21 HCT-116 p53 Agonism Beta-lactamase Assay, Phase 2 (AID 2283591).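 Note: compound exposure lasted 16 h at 37 °C; actives lower the ATP signal meaning cytotoxicity.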 In outline:
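HCT116 p53-bla cells, 4000/well, dosed after 5 h plating (217-fold dilution of DMSO stocks) and incubated 16 h at 37C. Viability taken as cellular ATP by CellTiter-Glo luminescence after 30 min RT; signal loss marks cytotoxicity.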

Experiment [2] concerns the target Cellular tumor antigen p53 (Homo sapiens) (UniProt P04637). The experiment can be described thus: TOX21_p53_BLA_p2_ratio: Tox21 HCT-116 p53 Agonism Beta-lactamase Assay, Ratio, Phase 2 (AID 2283592). In outline: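 Plated HCT116 p53-bla cells (4000/well) received compound after 5 h, then 16 h at 37C/5% CO2. CCF4-AM added, 2 h RT. Ratio of 460 to 530 nm emission taken as the p53 reporter signal.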

Experiment [3] in a line: TOX21_p53_BLA_p3_viability: Viability Assessment in the Tox21 HCT-116 p53 Agonism Beta-lactamase Assay, Phase 3 (AID 2283593).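 Note: cells exposed to compound for 16 h before reading.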 In outline:
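HCT116 cells, 4000/well, dosed 5 h after plating by pin transfer (217-fold dilution from DMSO stock) and incubated 16 h at 37C, 5% CO2. Viability read as ATP luminescence with CellTiter-Glo after 30 min at room temperature.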

Experiment [4] concerns the target Cellular tumor antigen p53 (Homo sapiens) (UniProt P04637). The experiment can be described thus: TOX21_p53_BLA_p3_ratio: Tox21 HCT-116 p53 Agonism Beta-lactamase Assay, Ratio, Phase 3 (AID 2283596). Put shortly: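 Cells were seeded at 4000/well, rested 5 h at 37C, then dosed with DMSO compound solutions (217-fold dilution) for 16 h. CCF4-AM substrate was loaded for 2 h at room temperature, and the 460/530 nm emission ratio was fitted for gain of signal versus DMSO.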

Experiment [5] can be described thus: TOX21_p53_BLA_p4_viability: Viability Assessment in the Tox21 HCT-116 p53 Agonism Beta-lactamase Assay, Phase 4 (AID 2283597).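 Note: hits lower the luminescence signal meaning cytotoxicity.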 In outline:
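Readout: ATP luminescence (CellTiter-Glo), measured 30 min after reagent addition at RT. The reagent followed a 2 h CCF4-AM incubation, and the cells had been exposed to compound for 16 h at 37C.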

Experiment [6] addresses Cellular tumor antigen p53 (Homo sapiens) (UniProt P04637). The experiment in a line: TOX21_p53_BLA_p5_ratio: Tox21 HCT-116 p53 Agonism Beta-lactamase Assay, Ratio, Phase 5 (AID 2283599). In outline:
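HCT-116 p53-bla cells (4000/well) plated 5 h, dosed with compound (217-fold DMSO dilution) for 16 h at 37 C; CCF4-AM substrate 2 h at room temperature. Activity is the 460/530 nm emission ratio (405 nm excitation), fitted in gain-of-signal direction versus DMSO.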

A short description of experiment [7]: TOX21_p53_BLA_p5_viability: Viability Assessment in the Tox21 HCT-116 p53 Agonism Beta-lactamase Assay, Phase 5 (AID 2283600). Put shortly: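 Workflow: seed 4000 cells per well, wait 5 h, add compounds (DMSO, 217-fold dilution), incubate 16 h, load CCF4-AM 2 h, add CellTiter-Glo, read luminescence after 30 min.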
The target in experiment [8] is Cellular tumor antigen p53 (Homo sapiens) (UniProt P04637). The experiment in a line: TOX21_p53_BLA_p4_ratio: Tox21 HCT-116 p53 Agonism Beta-lactamase Assay, Ratio, Phase 4 (AID 2283601). In outline:
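HCT-116 p53 beta-lactamase reporter cells (4000/well) preincubated 5 h, then compound (217-fold dilution of DMSO stock) for 16 h at 37C. CCF4-AM substrate added 2 h at room temperature; 460/530 nm emission ratio fitted upward versus DMSO.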

Sequence of Cellular tumor antigen p53 (Homo sapiens) (P04637 whole entry, looked up): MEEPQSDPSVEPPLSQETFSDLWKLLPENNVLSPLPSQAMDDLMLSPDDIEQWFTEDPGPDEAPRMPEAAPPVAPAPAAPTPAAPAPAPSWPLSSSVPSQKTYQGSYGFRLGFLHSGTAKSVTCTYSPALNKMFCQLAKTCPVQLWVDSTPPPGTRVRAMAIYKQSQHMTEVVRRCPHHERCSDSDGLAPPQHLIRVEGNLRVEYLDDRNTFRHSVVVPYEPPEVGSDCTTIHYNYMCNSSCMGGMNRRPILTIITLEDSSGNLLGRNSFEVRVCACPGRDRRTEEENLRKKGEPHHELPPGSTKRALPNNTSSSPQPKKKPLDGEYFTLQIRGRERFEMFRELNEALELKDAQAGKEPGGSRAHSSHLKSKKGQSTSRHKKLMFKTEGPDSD

The AC50 is the midpoint of the concentration-response curve, whichever way the signal moves. With `O=S(c1cc(Cl)cc(Cl)c1O)c1cc(Cl)cc(Cl)c1O`, the result in experiment [1], in experiment [3], in experiment [5], in experiment [6] and in experiment [7] was inactive. The concentration at half-maximal activity (AC50) in experiment [2] was 16.2 µM (active); in experiment [4], 6.85 µM (active); in experiment [8], 15.1 µM (active).
As for `NC(=S)N=Nc1ccc(NN=C(N)N)cc1`, the result in experiment [1], in experiment [2], in experiment [3], in experiment [4], in experiment [5] and in experiment [6] was inactive. In addition, the compound was called inactive in experiment [7] and in experiment [8].
With `CCCCCCCCNC(C)C(O)c1ccc(SC(C)C)cc1` (configuration not stated), the AC50 in experiment [1] is 22.4 µM (active); in experiment [2], 35.8 µM (active); in experiment [3] it was 15.2 µM (active); in experiment [4] it was 18.7 µM (active); in experiment [5], 18.3 µM (active); in experiment [6], 23.9 µM (active). The AC50 in experiment [7] is 19 µM (active); in experiment [8], 33.9 µM (active).
`Oc1c(Cl)cc(Cl)c2cccnc12`: the compound was called inactive in experiment [1], in experiment [3] and in experiment [7]. The AC50 was 7.4 µM (active) in experiment [2]; 7.23 µM (active) in experiment [4]; 7.77 µM (active) in experiment [5]; 7.4 µM (active) in experiment [6]; 6.25 µM (active) in experiment [8].
`CNCCCC1c2ccccc2C=Cc2ccccc21`: the call in experiment [1], in experiment [2], in experiment [3], in experiment [4], in experiment [5] and in experiment [6] was inactive. The call in experiment [7] and in experiment [8] was inactive.
In the case of `COc1cc(-c2ccc(-[n+]3nc(-c4ccccc4)nn3-c3ccc([N+](=O)[O-])cc3)c(OC)c2)ccc1-[n+]1nc(-c2ccccc2)nn1-c1ccc([N+](=O)[O-])cc1`, the AC50 was 13 µM (active) in experiment [1]; 19.1 µM (active) in experiment [2]; 21.3 µM (active) in experiment [3]; 36.5 µM (active) in experiment [4]; 11.4 µM (active) in experiment [5]; 21.7 µM (active) in experiment [6]. In addition, the AC50 was 17.6 µM (active) in experiment [7] and 18 µM (active) in experiment [8].
As for `CO[Si](CCCNc1ccccc1)(OC)OC`, the result in experiment [1], in experiment [2], in experiment [3], in experiment [4], in experiment [5] and in experiment [6] was inactive. For the same compound, the outcome in experiment [7] and in experiment [8] was inactive.
Consider `Nc1ccc(S(=O)(=O)Nc2ccc(Cl)nn2)cc1`, for which the call in experiment [1], in experiment [2], in experiment [3], in experiment [4], in experiment [5] and in experiment [6] was inactive. Moreover, the compound was called inactive in experiment [7] and in experiment [8].
For the compound `CC(=O)Oc1ccc(C2(c3ccc(OC(C)=O)cc3)Oc3ccccc3NC2=O)cc1`, the outcome in experiment [1], in experiment [3], in experiment [4], in experiment [5], in experiment [7] and in experiment [8] was inactive. Besides, the AC50 is 2.17 µM (active) in experiment [2] and 6.63 µM (active) in experiment [6].
With `CCCN(CCc1cccs1)[C@H]1CCc2c(O)cccc2C1`, the compound was classed as inactive in experiment [1], in experiment [2], in experiment [3], in experiment [4], in experiment [5] and in experiment [6]. The outcome in experiment [7] and in experiment [8] was inactive.
In the case of `O=C(O)Cc1cn(-c2ccccc2)nc1-c1ccc(Cl)cc1`, the result in experiment [1], in experiment [2], in experiment [3], in experiment [4], in experiment [5] and in experiment [6] was inactive. For the same compound, the call in experiment [7] and in experiment [8] was inactive.
In the case of `Cc1c(C)n(Cc2ccccc2)c2ccc(C(=O)OCCN(C)C)cc12`, the compound was called inactive in experiment [1], in experiment [2], in experiment [3], in experiment [4], in experiment [6] and in experiment [7]. For the same compound, the outcome in experiment [8] was inactive. In addition, the AC50 in experiment [5] is 18.3 µM (active).
Take `C=C1CC[C@H](O)C/C1=C/C=C1\CCC[C@]2(C)[C@@H]([C@H](C)CCCC(C)(C)O)CC[C@@H]12`: the AC50 in experiment [1] is 12.8 µM (active); in experiment [2], 19.2 µM (active); in experiment [3], 13.7 µM (active); in experiment [4], 27.6 µM (active); in experiment [5] it was 12.8 µM (active); in experiment [6] it was 23.2 µM (active). In addition, the figures for the AC50 in experiment [7] and in experiment [8] were 13.1 µM (active) and 18.6 µM (active), respectively.
On to `CN1C(=O)OC(C)(C)C1=O`, for which the outcome in experiment [1], in experiment [2], in experiment [3], in experiment [4], in experiment [5] and in experiment [6] was inactive. The compound was called inactive in experiment [7] and in experiment [8].
Turning to `Nc1c2c(nc3c1CCC3)CCCC2`, the compound was classed as inactive in experiment [1], in experiment [2], in experiment [3], in experiment [4], in experiment [5] and in experiment [6]. The outcome in experiment [7] and in experiment [8] was inactive.
For `CCCCCCCCCCCCCCCCCC(=O)OC[C@@H](O)[C@H]1OC[C@H](O)[C@H]1O`, the call in experiment [1], in experiment [2], in experiment [3], in experiment [4], in experiment [5] and in experiment [6] was inactive. Further, the call in experiment [7] and in experiment [8] was inactive.
Turning to `CC(C)OC(=O)OCOP(=O)(CO[C@H](C)Cn1cnc2c(N)ncnc21)OCOC(=O)OC(C)C`, the call in experiment [1], in experiment [2], in experiment [3], in experiment [4], in experiment [5] and in experiment [6] was inactive. The call in experiment [7] and in experiment [8] was inactive.
Take `COc1ccc(C(=O)CC(=O)c2ccc(C(C)(C)C)cc2)cc1`: the compound was called inactive in experiment [1], in experiment [3], in experiment [4], in experiment [5], in experiment [6] and in experiment [7]. For the same compound, the outcome in experiment [8] was inactive. In addition, the AC50 in experiment [2] was 18.5 µM (active).
For `CC[C@H]1OC(=O)C[C@@H](O)[C@H](C)[C@@H](O[C@@H]2O[C@H](C)[C@@H](O[C@H]3C[C@@](C)(O)[C@@H](O)[C@H](C)O3)[C@H](N(C)C)[C@H]2O)[C@@H](CC=O)C[C@@H](C)C(=O)/C=C/C(C)=C/[C@@H]1CO[C@@H]1O[C@H](C)[C@@H](O)[C@@H](OC)[C@H]1OC`, the outcome in experiment [1], in experiment [2], in experiment [3], in experiment [4], in experiment [5] and in experiment [6] was inactive. For the same compound, the outcome in experiment [7] and in experiment [8] was inactive.

These data come from PubChem BioAssay (EPA / NIEHS).
